Experimental data published in PubChem BioAssay (EPA / NIEHS).
Results filed as inconclusive are left out. Calls of active or inactive are those of the source. How the source made its calls: active means hit-call score of the fitted dose curve at least 0.9, where 1 is the maximum; inconclusive means response in the unintended direction; inactive means score below 0.9.

Assay: ACEA_ER_AUC_viability: ACEA Biosciences xCELLigence Real-Time Cell Analysis on Estrogen Receptor Agonism for Viability (AID 2283782);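 further: continuous compound exposure with impedance area under curve over 80 h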
Method: ACEA_ER is a cell-based, single-readout assay that uses T47D, a human breast cell line, with measurements taken at 80 hours after chemical dosing in a 96-well plate, although TO2 (mc0.srcf) used a 384-well plate. Differences in plate size can be ignored given data normalization.ACEA_ER_AUC_viability is one of two assay component(s) measured or calculated from the ACEA_ER assay. It is designed to make measurements of real-time cell-growth kinetics, a form of growth reporter, as detected with electrical impedance signals by Real-Time Cell Electrode Sensor (RT-CES) technology.Data from the assay component ACEA_ER_AUC_viability was analyzed in the positive analysis fitting direction relative to DMSO as the negative control and baseline of activity. Using a type of growth reporter, loss-of-signal activity can be used to understand changes in the viability. Furthermore, this assay endpoint can be referred to as a secondary readout, because this assay has produced multiple assay endpoints where this one serves a viability function. To generalize the intended target to other relatable targets, this assay endpoint is annotated to the cell cycle intended target family, where the subfamily is cytotoxicity.
The xCELLigence system Multi-E-Plate stations were used to measure the time-dependent response to chemicals. Each compound was tested in an eight-point, 1:4 serial dilution series starting at a maximum final concentration of 100 uM. A maximum starting concentration of 0.5% DMSO was present in the 100 uM chemical samples and was diluted along with the test article dilution series. The screen was performed in biological duplicate using two separate, 96-well, E-Plates 96 for each dilution series (n = 2). Positive controls (MG132 and E2) and a negative control (assay media) were tested in quadruplicate on each testing plate. Then, 0.5% and 0.125% DMSO were tested in duplicates in each plate to serve as solvent controls for the 2 highest concentrations of testing compounds: 100 uM and 25 uM. Reference compounds were tested with 8 concentrations with 1:5 serial dilutions. All screening was carried out by ACEA Biosciences, Inc. (San Diego, CA). T-47D cells purchased from ATCC were maintained in RPMI1640 media supplemented with 10% characterized fetal bovine serum (FBS). Before screening, T-47D cells were preconditioned in assay medium: phenol red-free RPMI1640 supplemented with 10% charcoal-stripped FBS. Cells were then detached and seeded in E-Plates 96 in assay medium. After overnight monitoring of growth once every hour, compounds were added to […] cells and remained in the medium until the end of the experiment. Cellular responses were then recorded once every 5 min for the first 5 h, and once every hour for an additional 100 h.
For `O=C(Cl)C(F)(F)C(F)(F)C(F)(F)C(=O)Cl`, the outcome was “inactive”. In the case of `S=P(N1CC1)(N1CC1)N1CC1`, the AC50 is reported as 69 µM (active). For `FC(F)=C(F)C(F)(F)C(F)(F)C(F)(F)C(F)(F)C(F)(F)C(F)(F)F`, the outcome was “inactive”. For `C=CCc1cc(S(=O)(=O)c2ccc(O)c(CC=C)c2)ccc1O`, the AC50 was 76.7 µM (active). With `O=C(O)c1ccc2c(c1)nc(C(=O)NC1CCN(C3CC3)CC1)n2Cc1cc(-c2ccc(Cl)s2)on1` the outcome was “inactive”. With `CCCCCCCCCCCCCCCCOS(=O)(=O)O` the outcome was “inactive”. In the case of `OC(O)(C(F)C(O)(O)C(F)(F)F)C(F)(F)F`, the AC50 is reported as 75 µM (active). For `COc1cc2c(c(OC)c1OC)-c1ccc(OC)c(=O)cc1[C@@H](NC(C)=O)CC2`, the AC50 was 0.00238 µM (active). With `CCCc1ccccc1` the outcome was “inactive”. For `CCc1ccc(O)c(C(C)(C)C)c1`, the AC50 was 25.5 µM (active). In the case of `CCOC(N)=O`, the outcome is reported as “inactive”. With `Cn1c(=O)c2[nH]cnc2n(C)c1=O` the outcome was “inactive”. For `FC(F)(F)COC(OCC(F)(F)F)OCC(F)(F)F`, the outcome was “inactive”. For `NCC(F)(F)C(F)(F)C(F)(F)C(F)(F)F`, the outcome was “inactive”. In the case of `OCc1c[nH]c2ccccc12`, the AC50 is reported as 87 µM (active). With `Cn1cc[nH]c1=S` the outcome was “inactive”. With `FC(F)C(F)(F)COCC1CO1` (stereo unspecified) the outcome was “inactive”. For `OCCC(F)(F)C(F)(F)C(F)(F)C(F)(F)F`, the outcome was “inactive”. With `Cc1cccc(O)c1C` the outcome was “inactive”. For `COc1cc(C(C)C)c2c(c1)S(=O)(=O)N(COc1cc(=O)n3cccc(OCCN4CCCCC4)c3n1)C2=O`, the AC50 was 17.4 µM (active). In the case of `C[C@@H](Oc1ccc(CNC(=O)c2cccnc2Oc2ccc3c(c2)OCO3)c(F)c1)C(=O)O`, the outcome is reported as “inactive”. For `Cc1ncc([C@@H](CCCCCCc2ccc3c(n2)NCCC3)CC(=O)O)cn1`, the AC50 was 0.00382 µM (active). For `O=S(=O)(O)CCC(F)(F)C(F)(F)C(F)(F)C(F)(F)C(F)(F)C(F)(F)F`, the outcome was “inactive”. With `OC[C@H]1O[C@@H]2O[C@H]3[C@H](O)[C@@H](O)[C@@H](O[C@H]4[C@H](O)[C@@H](O)[C@@H](O[C@H]5[C@H](O)[C@@H](O)[C@@H](O[C@H]6[C@H](O)[C@@H](O)[C@@H](O[C@H]7[C@H](O)[C@@H](O)[C@@H](O[C@H]1[C@H](O)[C@H]2O)O[C@@H]7CO)O[C@@H]6CO)O[C@@H]5CO)O[C@@H]4CO)O[C@@H]3CO` the outcome was “inactive”. With `O=C(O)c1cccc(C[C@@H]2COc3ccc(OCc4nc5cc(F)ccc5s4)cc3[C@@H]2O)c1` the outcome was “inactive”. With `CCN(CC)C(=S)SSC(=S)N(CC)CC` the AC50 was 25.4 µM (active). For `CCCCCCCCCC`, the outcome was “inactive”. For `NC(=O)NN=Cc1ccc([N+](=O)[O-])o1`, the outcome was “inactive”. For `O=C(N[C@H](CO)[C@H](O)c1ccc([N+](=O)[O-])cc1)C(Cl)Cl`, the AC50 was 73.2 µM (active). In the case of `CCCCN1C(=O)[C@@H]([C@H](O)C2CCCCC2)NC(=O)C12CCN(Cc1ccc(Oc3ccc(C(=O)O)cc3)cc1)CC2`, the AC50 is reported as 64.6 µM (active). With `OC[C@H]1O[C@@](CO)(O[C@H]2O[C@H](CO)[C@@H](O)[C@H](O)[C@H]2O)[C@@H](O)[C@@H]1O` the outcome was “inactive”.
